Results published in PubChem BioAssay (Tox21).
Results filed as inconclusive are left out. Active and inactive are the calls of the source. Unless noted, calls follow the shape of the dose curve; as a rule, active = well fitted curve in the direction sought with a large enough effect in the repeat runs; inconclusive = weak or mixed curves; inactive = no such curve, though single readings can be large; an effect the other way counts as inactive or inconclusive.

Key:
[1] = qHTS assay to identify small molecule agonists of the RXR signaling pathway - cell viability counter screen (AID 1159529);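 also: HEK 293T cells carrying an RXR-alpha UAS beta-lactamase reporter; series mostly up to about 77 µM; nearly all actives have a fitted effect of over 50% in size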
Outline: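 RXR-alpha-UAS-bla HEK 293T cells in medium with 2% charcoal-stripped FBS were preincubated 5 hr, then exposed to compounds for 16 hr at 37 C. Viability was read as CellTiter-Glo luminescence after 30 min at room temperature.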

[2] = qHTS assay to identify small molecule antagonists of the retinoid acid receptor (RAR) signaling pathway - cell viability counter screen (AID 1159551); also: nearly all actives have a fitted effect of over 35% in size
Outline: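 Cells (C3RL4) are plated, incubated overnight, dosed with compound in DMSO, then given retinol at 1 uM final. After 6 h at 37 C, CellTiter-Glo is added and luminescence read following 30 min at room temperature.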

[3] = qHTS assay to identify small molecule antagonists of the retinoic acid receptor (RAR) signaling pathway (AID 1159552; also: nearly all actives have a fitted effect of over 50% in size)
Outline: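 RARE-luc C3RL4 cells; cpds + 1 uM (final) retinol, 6 hr, 37 C/5% CO2; luciferase reagent, 30 min RT, luminescence readout. Inhibitors of retinol-driven signal scored.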

[4] = qHTS assay to identify small molecule agonists of the retinoic acid receptor (RAR) signaling pathway (AID 1159553)
Outline: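 Seed C3RL4 reporter cells at 1,000 per well and incubate overnight at 37 C. Add compounds in DMSO, incubate 6 hr. Add luciferase reagent, wait 30 min at room temperature, read luminescence.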

[5] = qHTS assay to identify small molecule antagonists of the estrogen related receptor (ERR) signaling pathway from Tox21 library - cell viability counter screen (AID 1224834); also: nearly all actives have a fitted effect of over 30% in size
Outline: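 ERR cells, 2,000/well; 6 h settle at 37 C/5% CO2; pin-tool compound transfer in DMSO; 17.5 h at 37 C; CellTiter-Fluor, 30 min; fluorescence intensity.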

[6] = molecular target: Luciferin 4-monooxygenase (Photinus pyralis) (UniProt P08659); assay: qHTS assay to identify small molecule inhibitors of firefly luciferase (AID 1224835); also: series mostly up to about 120 µM; nearly all actives have a fitted effect of over 25% in size
Chain of Luciferin 4-monooxygenase (Photinus pyralis) (P08659 whole entry, looked up): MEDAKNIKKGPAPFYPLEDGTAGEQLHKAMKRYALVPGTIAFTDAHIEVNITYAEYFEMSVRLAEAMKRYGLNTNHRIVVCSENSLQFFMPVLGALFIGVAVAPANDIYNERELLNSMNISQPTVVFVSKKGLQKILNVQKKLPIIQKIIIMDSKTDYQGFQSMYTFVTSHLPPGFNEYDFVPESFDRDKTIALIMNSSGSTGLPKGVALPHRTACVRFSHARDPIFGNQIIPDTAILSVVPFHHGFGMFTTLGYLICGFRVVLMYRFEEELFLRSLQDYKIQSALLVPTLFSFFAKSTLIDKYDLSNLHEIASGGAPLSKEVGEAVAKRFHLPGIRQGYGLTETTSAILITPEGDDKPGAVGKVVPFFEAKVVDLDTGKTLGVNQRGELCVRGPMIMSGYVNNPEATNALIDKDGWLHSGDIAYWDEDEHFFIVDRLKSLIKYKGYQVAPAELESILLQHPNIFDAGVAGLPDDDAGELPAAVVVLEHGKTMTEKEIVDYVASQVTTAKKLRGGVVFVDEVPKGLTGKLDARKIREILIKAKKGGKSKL
Outline: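 Biochemical qHTS: compounds run as interplate titrations against purified firefly enzyme, with D-luciferin and ATP each at its KM concentration. Light output recorded by CCD imaging.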

[7] = qHTS assay to identify small molecule agonists of the constitutive androstane receptor (CAR) signaling pathway - cell viability counter screen (AID 1224836); also: series mostly up to about 92 µM; nearly all actives have a fitted effect of over 45% in size
Outline: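 HepG2 cells stably carrying hCAR and a CYP2B6-2.2kb reporter were plated 4 h, then given compounds at 15 concentrations plus PK11195 (final 0.75 uM). After 23 h at 37 C, viability was read by CellTiter-Fluor fluorescence.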

[8] = qHTS assay to identify small molecule antagonists of the constitutive androstane receptor (CAR) signaling pathway - cell viability counter screen (AID 1224837); also: series mostly up to about 92 µM; nearly all actives have a fitted effect of over 45% in size
Outline: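 Viability was measured with CellTiter-Fluor in a HepG2 line carrying stably transfected hCAR and a CYP2B6-2.2kb construct. Cells were exposed for 23 hr at 37 C to 15 compound concentrations with 50 nM CITCO as agonist.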

[9] = qHTS assay to identify small molecule antagonists of the estrogen related receptor signaling pathway with the pleiotropic PPARgamma coactivator (PGC) from Tox21 10K library - cell viability counter screen (AID 1224840; active = well fitted cell-killing curve with a large enough effect in the repeat runs, not every such curve was filed as active; also: nearly all actives have a fitted effect of over 40% in size)
Outline: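 Multiplexed viability counter screen in the PGC/ERR cell line: cells treated with DMSO-dissolved compounds for 17.5 hours at 37 C, then viability measured as CellTiter-Fluor fluorescence.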

[10] = molecular target: Thyrotropin receptor (Homo sapiens) (UniProt P16473); assay: qHTS assay to identify small molecule agonists of the thyroid stimulating hormone receptor (TSHR) signaling pathway (AID 1224843; calls by dose curve; also: nearly all actives have a fitted effect of over 45% in size)
Chain of Thyrotropin receptor (Homo sapiens) (P16473 whole entry, looked up): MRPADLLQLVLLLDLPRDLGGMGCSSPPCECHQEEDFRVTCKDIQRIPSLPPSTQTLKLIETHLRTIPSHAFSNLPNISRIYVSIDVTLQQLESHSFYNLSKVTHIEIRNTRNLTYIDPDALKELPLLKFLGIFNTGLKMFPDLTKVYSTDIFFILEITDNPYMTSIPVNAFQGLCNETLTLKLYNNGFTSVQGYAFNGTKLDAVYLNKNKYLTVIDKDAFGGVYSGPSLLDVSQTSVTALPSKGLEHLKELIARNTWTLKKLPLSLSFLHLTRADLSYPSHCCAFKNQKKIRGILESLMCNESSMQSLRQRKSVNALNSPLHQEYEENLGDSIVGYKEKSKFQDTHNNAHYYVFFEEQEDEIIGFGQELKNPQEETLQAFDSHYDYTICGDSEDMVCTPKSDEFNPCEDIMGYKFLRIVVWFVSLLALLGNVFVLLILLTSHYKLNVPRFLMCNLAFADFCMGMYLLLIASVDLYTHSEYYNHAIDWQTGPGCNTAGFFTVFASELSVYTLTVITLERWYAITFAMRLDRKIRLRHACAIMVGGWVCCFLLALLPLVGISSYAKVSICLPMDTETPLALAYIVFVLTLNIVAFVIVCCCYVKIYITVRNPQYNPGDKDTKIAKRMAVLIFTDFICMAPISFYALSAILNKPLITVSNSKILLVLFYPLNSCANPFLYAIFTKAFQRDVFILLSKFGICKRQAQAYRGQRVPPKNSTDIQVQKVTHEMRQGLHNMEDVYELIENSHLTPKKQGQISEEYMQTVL
Outline: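 HEK293/TSHR, 800 cells/well; cpd 30 min RT; add cAMP-d2 + anti-cAMP-cryptate, 1 h RT; fluorescence read on plate reader. 15-pt titration, n=3.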

[11] = qHTS assay to identify small molecule agonists of the hypoxia (HIF-1) signaling pathway - cell viability counter screen (AID 1224844; calls by dose curve; also: nearly all actives have a fitted effect of over 50% in size)
Outline: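 Cytotoxicity was measured in parallel with the HRE-driven beta-lactamase readout: after 17 hrs of compound exposure at 37C, HRE-bla ME-180 cells received CellTiter-Glo and luminescence was recorded 30 min later.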

[12] = qHTS assay to identify small molecule antagonists of the estrogen related receptor signaling pathway with the pleiotropic PPARgamma coactivator (PGC) from Tox21 10K library (AID 1224841; call rule not given here; also: series mostly up to about 92 µM; actives are mostly falling curves and most rising ones were filed inactive; nearly all actives have a fitted effect of over 50% in size)
Outline: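 Steps: plate 2,000 PGC/ERR cells per well; incubate 6 h at 37 C with 5% CO2; transfer compounds from DMSO stocks by pin tool; incubate 18 h at 37 C; add One-Glo; measure luminescence 30 min later.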

[13] = qHTS assay to identify small molecule agonists of the estrogen related receptor signaling pathway with the pleiotropic PPARgamma coactivator (PGC) from Tox21 10K library (AID 1224842); also: nearly all actives have a fitted effect of over 15% in size
Outline: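 PGC/ERR reporter cell line, 2,000 cells per well, incubated 6 h at 37 C before 23 nL compound in DMSO was added. After 18 h at 37 C, One-Glo luminescence read following 30 min at room temperature.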

[14] = molecular target: Nuclear receptor subfamily 1 group I member 3 (Homo sapiens) (UniProt Q14994); assay: qHTS assay to identify small molecule antagonists of the constitutive androstane receptor (CAR) signaling pathway (AID 1224838); also: nearly all actives have a fitted effect of over 40% in size
Chain of Nuclear receptor subfamily 1 group I member 3 (Homo sapiens) (Q14994 whole entry, looked up): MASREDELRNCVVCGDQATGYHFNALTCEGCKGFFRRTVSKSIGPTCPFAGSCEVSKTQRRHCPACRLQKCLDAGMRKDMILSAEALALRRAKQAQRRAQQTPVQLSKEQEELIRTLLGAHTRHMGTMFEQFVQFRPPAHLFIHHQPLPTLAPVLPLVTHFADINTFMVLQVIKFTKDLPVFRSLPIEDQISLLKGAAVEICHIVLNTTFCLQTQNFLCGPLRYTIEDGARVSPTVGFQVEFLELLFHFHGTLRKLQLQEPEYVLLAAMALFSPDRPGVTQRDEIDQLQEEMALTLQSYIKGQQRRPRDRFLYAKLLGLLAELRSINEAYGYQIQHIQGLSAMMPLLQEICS
Outline: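 Antagonist mode used CITCO at a final 50 nM to activate CAR in human hepatoma HepG2 cells carrying stable hCAR and a 2.2 kb CYP2B6 promoter-luciferase construct. Compounds were tested at 15 concentrations over 24 h, with luminescence as the end point.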

[15] = molecular target: Nuclear receptor subfamily 1 group I member 3 (Homo sapiens) (UniProt Q14994); assay: qHTS assay to identify small molecule agonists of the constitutive androstane receptor (CAR) signaling pathway (AID 1224839); also: series mostly up to about 92 µM; nearly all actives have a fitted effect of over 15% in size
Outline: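 HepG2 cells stably expressing hCAR and a CYP2B6-2.2kb luciferase reporter were treated with compounds at 15 concentrations plus 0.75 uM PK11195 (final) for 24 h at 37 C; luminescence was read after ONE-Glo addition.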

Measured: Potency

CCOP(=O)(CN(CCO)CCO)OCC
not listed: [12] | [13] | [14] | [15]
inactive: all other assays above

CC(=O)CN(CC(C)=O)N=O
not listed: [14] | [15]
inactive: all other assays above

CCC1(CC)C(=O)C=CNC1=O
not listed: [9] | [14] | [15]
inactive: all other assays above

C1CN2CCC1CC2
not listed: [12] | [13] | [15]
inactive: all other assays above

CCOP(=S)(OCC)SCCl
not listed: [12] | [13] | [14] | [15]
inactive: all other assays above

CNC(=O)Oc1ccccc1C(C)C
not listed: [15]
inactive: all other assays above

BrCC1CO1 (stereo unspecified)
not listed: [9] | [10] | [12] | [13]
inactive: all other assays above

CCCC[N+](=O)[O-]
not listed: [15]
inactive: all other assays above

COc1ccc(C=O)cc1O
not listed: [9] | [12]
inactive: all other assays above

ClCCCCCCCl
not listed: [12] | [13] | [15]
inactive: all other assays above

O=S1(=O)OCCO1
not listed: [15]
inactive: all other assays above

CC(=NC#N)N(C)Cc1ccc(Cl)nc1
not listed: [12] | [13] | [14] | [15]
inactive: all other assays above

COc1ccc2c(C(=O)c3ccc(Cl)cc3)c(C)n(CC(=O)O)c2c1
not listed: [9] | [10] | [12] | [13] | [14]
inactive: all other assays above

OCC(Cl)CCl (stereo unspecified)
not listed: [10] | [12] | [13] | [14] | [15]
inactive: all other assays above

CCOC(=O)c1ncn2c1CN(C)C(=O)c1c(I)cccc1-2
not listed: [12] | [13] | [14] | [15]
inactive: all other assays above

O=C(NC(O)C(Cl)(Cl)Cl)NC(O)C(Cl)(Cl)Cl (stereo unspecified)
not listed: [10] | [12] | [13] | [14] | [15]
inactive: all other assays above

CCOC(=O)N(C)N=O
not listed: [14] | [15]
inactive: all other assays above

CN(C)CCc1c[nH]c2cccc(OP(=O)(O)O)c12
not listed: [9] | [10] | [12] | [13] | [14] | [15]
inactive: all other assays above

CN(C)C(=O)Oc1cc(OC(=O)N(C)C)cc(C(O)CNC(C)(C)C)c1 (stereo unspecified)
not listed: [14] | [15]
inactive: all other assays above

CCCCS(=O)(=O)Cl
not listed: [9]
inactive: all other assays above

Clc1ccc(C(Cl)(Cl)Cl)cn1
not listed: [11] | [12] | [13] | [14] | [15]
inactive: all other assays above

N#CN=C1SCCN1Cc1ccc(Cl)nc1
not listed: [14] | [15]
inactive: all other assays above
